Drawing on PubChem BioAssay AID504850 (National Center for Advancing Translational Sciences (NCATS), 2011), this text covers Potency for 45 compounds.

SMILES strings stand for the structures. In all, about 2,300 compounds went through this assay and about 1,200 (52%) were called active. About 34% were inconclusive and are not listed. Calls follow the shape of the dose curve; as a rule, active = well fitted inhibition curve with a large enough effect; inconclusive = small, poorly fitted or top-dose-only effect, or effect the other way; inactive = no such curve, though single readings can be large or run the other way. So high a share suggests a set chosen from earlier hits. The list shows a part of the results.
Potency is read from the fitted curve at half-maximal effect.

The nature of the experiment: Confirmation screen for delayed death inhibitors of the malarial parasite plastid, 48 hour incubation. Also: nearly all actives have a fitted effect of over 65% in size. As to conditions: P. falciparum-infected erythrocytes, luciferase growth; series mostly up to 28.7 µM. A digest of the protocol: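 Single-generation (48 h, 37 C) exposure of integrated firefly luciferase-reporter P. falciparum in red cells, 0.1% parasitemia at 2% hematocrit, Albumax-supplemented RPMI. Falling luciferase signal marks parasite growth inhibition.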
Regarding `CCCCCCCCC[n+]1cccc2c3ccccc3ccc21`, the Potency is 0.398 µM (active).
Consider `S=c1[nH]nc(-c2cc(-c3ccccc3)n[nH]2)n1/N=C/C(Br)=C/c1ccccc1`, for which the Potency was 6.31 µM (active).
On to `O=S1(=O)C=C(Sc2nnc(-c3ccccc3)o2)c2ccccc21`, for which the Potency is 12.6 µM (active).
The same measure for `O=C(c1cccs1)N1CCC(c2nc3c(nnn3Cc3c(Cl)cccc3Cl)c(=O)[nH]2)CC1`: 7.94 µM (active).
The same measure for `COC(=O)c1cc(=O)n(Cc2cccs2)c(=Nc2ccccc2)s1`: “inactive”; for `CC1(C)CC(=O)C2=C(C1)OC1=C(C(=O)CC(C)(C)C1)C2c1ccc(O)cc1O`: 7.08 µM (active); for `Nc1nc(C2CC2)c(Sc2sc(N)nc2C2CC2)s1`: “inactive”.
The same measure for `CSc1ccccc1NC(=O)CN1CCN(S(=O)(=O)c2ccccc2[N+](=O)[O-])CC1`: 14.1 µM (active); for `CC(C)C[C@H](NC(=O)c1[nH]cnc1C(=O)N[C@@H](Cc1ccccc1)C(=O)OC(C)(C)C)C(=O)OC(C)(C)C`: 6.31 µM (active); for `Cn1cc([N+](=O)[O-])c(C(=O)Nc2cnn(Cc3ccc(F)cc3)c2)n1`: “inactive”.
On to `COc1ccc(C#Cc2ccc3c(=O)c4ccccc4n(C)c3c2)cc1`, for which the Potency is 10 µM (active).
The same measure for `CCn1c2ccccc2c2cc(/C=N/n3cn[nH]c3=S)ccc21`: 12.6 µM (active); for `Cc1ccc(-n2ncc3c(SCc4ccccn4)ncnc32)c(C)c1`: 12.6 µM (active); for `CC[C@H]1OC(=O)[C@H](C)[C@@H](O[C@H]2C[C@@](C)(OC)[C@@H](O)[C@H](C)O2)C(C)[C@@H](O[C@@H]2O[C@H](C)C[C@H](N(C)C)[C@@H]2O)[C@](C)(OC)C[C@@H](C)C(=O)[C@H](C)[C@@H](O)[C@]1(C)O` (stereo not given in full): “inactive”.
In the case of `CSc1ccc(C2c3[nH]c4ccccc4c3CCN2C(=O)c2ccnn2C)cc1` (stereo not given) it was 7.08 µM (active).
The same measure for `Cc1ccc(CNS(=O)(=O)c2ccc(C)s2)cc1`: “inactive”; for `Cc1cc2c(c(=O)n1Cc1ccco1)C(c1cccnc1)C(C#N)=C(N)O2` (stereo not given): “inactive”.
Consider `Cc1ccc(-n2nnnc2SCC(=O)Nc2ccccc2-c2ccccc2)cc1C`, for which the Potency entry is “inactive”.
In the case of `Cc1ccc(Cc2cnc(N3C(=N)SC(C)C3=O)s2)cc1` (stereo not given) it was “inactive”; in that of `COc1ccc(NC(=O)c2c(-c3c(Cl)cccc3Cl)noc2C)c(OC)c1`, 3.16 µM (active).
In the case of `Cc1ccc(C(=O)Nc2ccccc2SCC2CSc3nc4ccccc4c(=O)n32)cc1` (stereo not given) it was 11.2 µM (active); in that of `CCc1nc(SCC(=O)Nc2ccc(N(C)C)cc2)n[nH]1`, “inactive”; in that of `COC(=O)C(=Cc1ccccc1[N+](=O)[O-])C(=O)OC`, 4.47 µM (active).
The same measure for `O=C(Nc1ccc2c(c1)CCCN2C(=O)c1ccco1)c1cc([N+](=O)[O-])ccc1Cl`: 12.6 µM (active); for `CCc1ccc(-c2nc3ccc(Br)cc3c(C(=O)O)c2C)s1`: “inactive”; for `COc1ccc([C@@]2(C(C)C)ON(c3ccccc3C(F)(F)F)C2=O)cc1`: 1.12 µM (active).
On to `Cc1cc(C)nc(SCc2nnc(SCC(=O)Nc3nc(-c4ccccc4)cs3)n2C)n1`, for which the Potency is 14.1 µM (active).
The same measure for `C=C[C@]1(C)C[C@@H](OC(=O)CSCCN(CC)CC)[C@]2(C)C(C)CC[C@]3(CCC(=O)[C@H]32)[C@@H](C)[C@@H]1O` (stereo not given in full): 14.1 µM (active).
With `Clc1ccc(-c2c[n+](Cc3ccc(Br)cc3)c3n2CCCCC3)cc1`, the Potency is 0.199 µM (active).
The same measure for `COc1ccccc1CNC(=O)c1ccc2c(=O)n3c(nc2c1)CCCCC3`: 11.2 µM (active).
In the case of `O=C(CCc1ccccc1)NNC(=O)c1ccccn1` it was 7.94 µM (active); in that of `Cc1cnc(CNC(=O)c2ccc3oc(Cc4ccccc4)nc3c2)[nH]1`, 15.8 µM (active); in that of `COc1ccc(C)cc1-n1c(SCC(=O)Nc2cc(C)on2)nc2sc(C)c(C)c2c1=O`, 2.51 µM (active).
Turning to `COc1ccc(-c2cc(-c3ccccc3)nc(SC(C)C(=O)O)c2C#N)cc1` (stereo not given), the Potency was 14.1 µM (active).
Take `O=C(Nc1ccc(N2CCN(C(=O)c3ccco3)CC2)cc1)c1ccc(F)cc1`: the Potency was 11.2 µM (active).
Consider `Cn1c(CCN2CCCC2)nc2cc(NS(=O)(=O)c3ccc(Cl)cc3)ccc21`, for which the Potency was 11.2 µM (active).
In the case of `CCC/C(C#CCCN1C(=O)c2ccccc2C1=O)=C1/c2ccccc2C(=O)N1c1ccccc1` it was 7.94 µM (active); in that of `COc1ccc(CN2CCN(C(=O)CCC(=O)Nc3nnc(C4CCCCC4)s3)CC2)cc1F`, 12.6 µM (active).
The same measure for `CC(C)(C)c1cc(NC(=O)CCl)n(-c2ccccc2)n1`: 12.6 µM (active); for `COc1ccc(/C=C2\CC/C(=C\c3ccc(OC)c(OC)c3)C2=O)cc1OC`: 15.8 µM (active); for `CCn1nc(C)c(NC(=O)CC23CC4CC(CC(C4)C2)C3)c1C`: “inactive”.
In the case of `CCSc1nnc(N2C(=O)c3ccc(C(=O)c4ccc(C(=O)O)cc4)cc3C2=O)s1` it was “inactive”; in that of `COc1cccc(NC(=O)c2oc3ccccc3c2NC(=O)C2CC2)c1`, 15.8 µM (active); in that of `Cc1ccc(S(=O)(=O)N2CCC(C(=O)Nc3ccc(S(=O)(=O)N4CCCC4)cc3)CC2)cc1C`, 14.1 µM (active).
`Cc1cccc(C)c1NC(=O)CCCn1nc(C)c2c(C)n(-c3ccccc3)nc2c1=O`: the Potency is 12.6 µM (active).
